Structures are written as SMILES. This is part of a sample that, as a whole, favours compounds with a hit. Of some 83,000 tested, about 20% had one in any assay.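 Growth was measured after 48 h exposure to one concentration of compound in 96-well plates. Values under 10 count as active.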 Values without a mark were called inactive. The source made the active and inactive calls.

Data on 40 compounds can be found in PubChem BioAssay (NCI).

The test system of the first test is SW-620 colon. Kind of test: NCI-60 one-dose screen, 48 h (100 = growth as untreated, 0 = no growth, -100 = all killed). To be noted: 10 µM unless noted.
For `Nc1nc(-c2ccnc(Cl)c2)nn1-c1nc2ccccc2s1`, the growth was 106%.
Still for that read-out and setting: the figure for `Cc1ccc(S(=O)(=O)N2CCc3ccc(O)c4c3C2Cc2cc(Cl)ccc2-4)cc1` (centres undefined) is 33.1%.
`Cc1nc2cc(Nc3nc(NCCO)nc(Nc4ccc(F)cc4)n3)ccc2n1Cc1ccccc1`: the growth is 109%.
As to `CCC12CCC3c4ccc(O)cc4CCC3C1CC(O)C2O` (centres undefined), the growth is 43%.
As to `O=c1c2c(=NCCN3CCCC3)cc3c(=O)n(CCCN4CCOCC4)c(=O)c4ccc(c(O)n1CCCN1CCOCC1)c2c4-3`, the growth was -15.5% (active).
In the case of `Nc1cc2[nH]c(=O)c3ccccc3c2cc1Br`, the growth was 82.9%.
Turning to `O=C1N/C(=C\c2ccccc2)c2ncccc21`, the growth was 113%.
With `O=C1/C(=C/c2ccccc2F)CNC/C1=C\c1ccccc1F`, the growth is -49.8% (active).
As for `COc1ccc(NC(=O)c2ccc3c(c2)nc(-c2ccc(Cl)cc2)n3-c2cc(C(C)(C)C)[nH]n2)cc1`, the growth is 104%.
`Cc1ccc(S(=O)(=O)N2CCc3ccc(O)c4c3C2Cc2ccc3c(c2-4)OCO3)cc1` (centres undefined): the growth was 37.2%.
Take `Cn1c2ccc(Cl)cc2c2nn(C(=O)c3ccccc3)c(=O)nc21`: the growth is 99.3%.
`NC(=O)c1cc(I)ccc1NC(=O)COc1ccc(Cl)cc1Cl`: the growth was 79.6%.
With `CCCN1CCN(c2ccc3nc(-c4ccc5nc(-c6ccc(C(F)(F)F)cc6)[nH]c5c4)[nH]c3c2)CC1`, the growth was -82.6% (active).
The same measure, in the same setting: the result for `O=C(CC(O)c1ccccc1)Nc1ccccn1` (centres undefined) reads 109%; that for `O=C1c2ccccc2-c2cn(Cc3ccccc3)c3cccc(c23)C1c1cccnc1` (centres undefined), 30.8%.
Still for that read-out and setting: the figure for `C[C@]1(CO)C[C@@H](O)C[C@]2(C)[C@@H]1CC[C@@]13C[C@@H]4[C@@H](C[C@H]12)[C@]4(C)C3` is 101%; for `NC(=O)c1cc(I)ccc1NC(=O)COc1ccccc1` it is 23.5%.
Same read-out and setting: the result for `Cc1ccc(N(CSc2ccc(Cl)cc2)CSc2ccc(Cl)cc2)cc1` reads 31.4%; that for `COc1cccc(OC)c1OC(=O)c1ccccc1`, 102%; that for `COc1cc(-c2nc(SC(C)C)nc(Nc3cccc(C)c3)c2C#N)cc(OC)c1OC`, 109%.
Regarding `Cc1ccc(S(=O)(=O)N2CCc3ccc(O)c4c3C2CCc2ccccc2-4)cc1` (centres undefined), the growth was 102%.
The same measure, in the same setting: the result for `COc1cc(CNCCCN2C(=O)c3ccc4c5c(ccc(c35)C2=O)C(=O)N(CCCNCc2cc(OC)c(OC)c(OC)c2)C4=O)cc(OC)c1OC` reads -69.8% (active); that for `COC(=O)c1ccc(C(=O)Nc2ccccc2N)cc1`, 72.3%; that for `COc1c(Cl)ccc2c(-c3nc4cc(Cl)c(F)cc4s3)cc(=O)oc12`, 90.9%.
Turning to `COc1ccc(-c2nc3sc(C)nn3c2-c2nc3cc(C)c(C)cc3[nH]2)cc1`, the growth is 98.5%.
As to `COc1cc(/C=C/C(=O)C(=Cc2ccc(F)c(F)c2)C(=O)/C=C/c2ccc(O)c(OC)c2)ccc1O`, the growth was -44.7% (active).
In the case of `O=C1/C(=C/c2ccc(Cl)cc2)N=C(c2ccccc2)N1CCc1cccs1`, the growth was 51.3%.
The same measure, in the same setting: the figure for `CC(C)(C)CC(C)(C)N(CSc1ccc(Cl)cc1)CSc1ccc(Cl)cc1` is 35.9%; for `NC1=NC(c2ccccc2OS(=O)(=O)c2ccc(Br)cc2)n2c(nc3ccccc32)N1` (centres undefined) it is 96%; for `CC(=O)OC[C@H](O)[C@@]1(O)CC[C@H]2[C@@H]3CCC4=CC(=O)CC[C@]4(C)[C@H]3[C@@H](O)C[C@@]21C` it is 102%.
Still for that read-out and setting: the result for `Cc1ccccc1-n1nnc(C(=O)Nc2ccc(-c3ccccc3)cn2)c1C` reads 69.3% [50 µM]; that for `C=C1CC[C@@H]2[C@@](C)(CCC[C@]2(C)C(=O)O)[C@@H]1CC[C@H](CO)CCO`, 114%.
Turning to `O=C(c1cnn2c1NC(c1ccc(F)cc1)C2)N1CCCCC1` (centres undefined), the growth is 102%.
In the case of `COc1cc(/C=C/C(=O)CC(=O)/C=C/c2cc(Br)c(OC)c(OC)c2)cc(Br)c1OC`, the growth is 114%.
`CCCCNNC(=O)c1ccc(Br)cc1`: the growth was 32.6%.
Same read-out and setting: the figure for `NC(=S)N/N=C1\c2ccccc2-c2c(F)c(F)c(F)c(F)c21` is 59.8%; for `COc1c(O)c2c3c(c1OC)-c1ccccc1CC3N(S(=O)(=O)c1ccc(C)cc1)CC2` (centres undefined) it is 30%.
Same read-out and setting: the figure for `CN1CCN(C)c2cncc(Br)c2C1=O` is 102%.
For `CCC(C)Oc1cc(/C=N/NC(=O)c2cnn3c2NC(c2ccccc2)C3)ccc1OC` (centres undefined), the growth is 27.3%.
The same measure, in the same setting: the figure for `COc1cc(OCc2cccc(-c3ccc(C(O)c4nccs4)cc3)c2C)cc(OC)c1C=O` (centres undefined) is 56%.

For a further test, the system named is MCF7 breast. Described as above. The settings on record: 10 µM unless noted.
With `Nc1nc(-c2ccnc(Cl)c2)nn1-c1nc2ccccc2s1`, the growth is 97.2%.
The same measure, in the same setting: the result for `Cc1ccc(S(=O)(=O)N2CCc3ccc(O)c4c3C2Cc2cc(Cl)ccc2-4)cc1` (centres undefined) reads 23.3%.
The same measure, in the same setting: the figure for `Cc1nc2cc(Nc3nc(NCCO)nc(Nc4ccc(F)cc4)n3)ccc2n1Cc1ccccc1` is 91.3%; for `CCC12CCC3c4ccc(O)cc4CCC3C1CC(O)C2O` (centres undefined) it is 75.5%; for `O=c1c2c(=NCCN3CCCC3)cc3c(=O)n(CCCN4CCOCC4)c(=O)c4ccc(c(O)n1CCCN1CCOCC1)c2c4-3` it is -17.7% (active).
For `Nc1cc2[nH]c(=O)c3ccccc3c2cc1Br`, the growth was 24.5%.
As for `O=C1N/C(=C\c2ccccc2)c2ncccc21`, the growth is 80%.
Same read-out and setting: the figure for `O=C1/C(=C/c2ccccc2F)CNC/C1=C\c1ccccc1F` is -47% (active).
As to `COc1ccc(NC(=O)c2ccc3c(c2)nc(-c2ccc(Cl)cc2)n3-c2cc(C(C)(C)C)[nH]n2)cc1`, the growth was 83%.
On the same count and under the same terms, the result for `Cc1ccc(S(=O)(=O)N2CCc3ccc(O)c4c3C2Cc2ccc3c(c2-4)OCO3)cc1` (centres undefined) reads 20.6%.
The same measure, in the same setting: the figure for `Cn1c2ccc(Cl)cc2c2nn(C(=O)c3ccccc3)c(=O)nc21` is 94.7%.
Still for that read-out and setting: the result for `NC(=O)c1cc(I)ccc1NC(=O)COc1ccc(Cl)cc1Cl` reads 72.2%; that for `CCCN1CCN(c2ccc3nc(-c4ccc5nc(-c6ccc(C(F)(F)F)cc6)[nH]c5c4)[nH]c3c2)CC1`, -77% (active); that for `O=C(CC(O)c1ccccc1)Nc1ccccn1` (centres undefined), 103%.
On to `O=C1c2ccccc2-c2cn(Cc3ccccc3)c3cccc(c23)C1c1cccnc1` (centres undefined), for which the growth is 12.4%.
On to `C[C@]1(CO)C[C@@H](O)C[C@]2(C)[C@@H]1CC[C@@]13C[C@@H]4[C@@H](C[C@H]12)[C@]4(C)C3`, for which the growth was 102%.
`NC(=O)c1cc(I)ccc1NC(=O)COc1ccccc1`: the growth is 17.7%.
Same read-out and setting: the figure for `Cc1ccc(N(CSc2ccc(Cl)cc2)CSc2ccc(Cl)cc2)cc1` is 65.6%; for `COc1cccc(OC)c1OC(=O)c1ccccc1` it is 101%.
The same measure, in the same setting: the result for `COc1cc(-c2nc(SC(C)C)nc(Nc3cccc(C)c3)c2C#N)cc(OC)c1OC` reads 98.1%.
Still for that read-out and setting: the figure for `Cc1ccc(S(=O)(=O)N2CCc3ccc(O)c4c3C2CCc2ccccc2-4)cc1` (centres undefined) is 103%; for `COc1cc(CNCCCN2C(=O)c3ccc4c5c(ccc(c35)C2=O)C(=O)N(CCCNCc2cc(OC)c(OC)c(OC)c2)C4=O)cc(OC)c1OC` it is -58.1% (active); for `COC(=O)c1ccc(C(=O)Nc2ccccc2N)cc1` it is 69.2%.
Regarding `COc1c(Cl)ccc2c(-c3nc4cc(Cl)c(F)cc4s3)cc(=O)oc12`, the growth was 96.2%.
As for `COc1ccc(-c2nc3sc(C)nn3c2-c2nc3cc(C)c(C)cc3[nH]2)cc1`, the growth is 88.6%.
In the case of `COc1cc(/C=C/C(=O)C(=Cc2ccc(F)c(F)c2)C(=O)/C=C/c2ccc(O)c(OC)c2)ccc1O`, the growth is 35.8%.
Same read-out and setting: the figure for `O=C1/C(=C/c2ccc(Cl)cc2)N=C(c2ccccc2)N1CCc1cccs1` is 15.7%.
On the same count and under the same terms, the result for `CC(C)(C)CC(C)(C)N(CSc1ccc(Cl)cc1)CSc1ccc(Cl)cc1` reads 31.4%; that for `NC1=NC(c2ccccc2OS(=O)(=O)c2ccc(Br)cc2)n2c(nc3ccccc32)N1` (centres undefined), 77.3%.
`Cc1ccccc1-n1nnc(C(=O)Nc2ccc(-c3ccccc3)cn2)c1C`: the growth was 24.3% [50 µM].
Take `C=C1CC[C@@H]2[C@@](C)(CCC[C@]2(C)C(=O)O)[C@@H]1CC[C@H](CO)CCO`: the growth is 101%.
With `O=C(c1cnn2c1NC(c1ccc(F)cc1)C2)N1CCCCC1` (centres undefined), the growth is 93.2%.
With `COc1cc(/C=C/C(=O)CC(=O)/C=C/c2cc(Br)c(OC)c(OC)c2)cc(Br)c1OC`, the growth was 97.4%.
The same measure, in the same setting: the result for `CCCCNNC(=O)c1ccc(Br)cc1` reads 48%; that for `NC(=S)N/N=C1\c2ccccc2-c2c(F)c(F)c(F)c(F)c21`, 28.7%.
Still for that read-out and setting: the figure for `COc1c(O)c2c3c(c1OC)-c1ccccc1CC3N(S(=O)(=O)c1ccc(C)cc1)CC2` (centres undefined) is 20.2%.
On the same count and under the same terms, the figure for `CN1CCN(C)c2cncc(Br)c2C1=O` is 105%.
On to `CCC(C)Oc1cc(/C=N/NC(=O)c2cnn3c2NC(c2ccccc2)C3)ccc1OC` (centres undefined), for which the growth was 18.5%.
Same read-out and setting: the figure for `COc1cc(OCc2cccc(-c3ccc(C(O)c4nccs4)cc3)c2C)cc(OC)c1C=O` (centres undefined) is 7.09% (active).
